# HTT aggregate = mutant huntingtin aggregation inhibition. Potency, µM (top dose mostly 46.1 µM), usual class: inhibitors. PC12 HttQ103-GFP aggregates, Acumen cytometry, 40 h. 220,000 tested, 1.1% active. AID 1688; note: nearly all actives have a fitted effect of over 60% in size
#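 PC12 cells stably carrying ecdysone-inducible HTT exon 1 Q103–GFP were induced with tebufenozide (100 nM final) and treated with library compounds in titration. GFP aggregates in lysates were counted by laser scanning cytometry.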
# GLA spleen mod = inhibitors or activators of human alpha-galactosidase in spleen homogenate | P06280 | human spleen homogenate, 4MU-alpha-Gal fluorescence, 40 min | Potency, µM (series often up to 80 µM), usual class: inhibitors | 240,000 tested, 0.008% active
# Target sequence (P06280 32-429 limits assumed): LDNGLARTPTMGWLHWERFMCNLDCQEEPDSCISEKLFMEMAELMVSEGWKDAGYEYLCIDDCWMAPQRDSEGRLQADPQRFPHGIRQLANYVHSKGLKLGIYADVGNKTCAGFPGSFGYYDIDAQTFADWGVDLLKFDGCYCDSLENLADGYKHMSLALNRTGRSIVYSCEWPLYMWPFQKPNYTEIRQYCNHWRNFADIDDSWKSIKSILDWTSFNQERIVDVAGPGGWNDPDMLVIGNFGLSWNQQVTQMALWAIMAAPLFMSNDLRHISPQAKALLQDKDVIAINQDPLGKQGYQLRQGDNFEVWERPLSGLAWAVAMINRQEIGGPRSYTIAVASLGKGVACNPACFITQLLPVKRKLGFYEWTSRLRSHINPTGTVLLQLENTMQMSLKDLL
#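 Fluorogenic readout (Ex 365/Em 440 nm) of 4-methylumbelliferone released from 1 mM 4-MU-alpha-galactoside by spleen homogenate, 40 min at 37C, pH 5.0. Data normalized to no-enzyme and enzyme controls; Hill-equation AC50 from compound titrations.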
# ERK EGF block = inhibitors of EGF-stimulated ERK signaling pathway. AID 1454. 130,000 tested, 0.41% active. HEK293-V1b, EGF-stimulated phospho-ERK AlphaScreen. Potency, µM (titrated, usually from 11.5 µM), most hits filed as inhibitors; note: nearly all actives have a fitted effect of over 55% in size
#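 Compounds are titrated over HEK293-V1b cells kept overnight in 1% FBS. After 30 min at 37C, EGF (25 nM final) triggers ERK phosphorylation for 5 min, measured by AlphaScreen in lysates.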
# GLA inh pH 4.5 = inhibitors of human alpha-galactosidase A at pH 4.5 | P06280 | purified enzyme, 4-MU-alpha-Gal fluorescence, pH 4.5 | activity change, negative = inhibition, % at 105 µM | 230,000 tested, under 10 active | AID 1467
# HTT ATP protect = cytoprotection in Huntington HTT-Q103 PC12 cell model | PC12 HTT-Q103 induced, cytoprotection, ATP luminescence, 40 h | 230,000 tested, 0.14% active | Potency, µM (top dose mostly 56.4 µM), most hits filed as activators; note: nearly all actives have a fitted effect of over 45% in size
#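 Readout: ATPlite luminescence (ATP level). Model: stable PC12, inducible Htt exon1 Q103-GFP. Inducer: tebufenozide, 100 nM final. Compounds: dose series. No G418 in medium.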
# Hits are given with their value; – = inactive; ? = inconclusive; · = no result given; [ ] = dose if it differs, or a comment. Most compounds without a hit are left out; they make up all but 1.2% or so of the library. Calls come from the whole dose curve; as a rule, active = well fitted curve in the direction sought with a large enough effect; inconclusive = small, poorly fitted or top-dose-only effect, or another doubt; inactive = no such curve, though single readings can be large; an effect the other way counts as inactive or inconclusive.
SMILES,HTT aggregate,GLA spleen mod,ERK EGF block,GLA inh pH 4.5,HTT ATP protect
CN(C)c1ccc(-c2cc(Nc3ccc(F)cc3)ncn2)cc1,·,?,·,·,–
O=c1c(O)c(-c2cc(O)c(O)c(O)c2)oc2cc(O)ccc12,·,–,·,·,·
O=[N+]([O-])c1ccc(O)c(-c2nc(-c3ccccc3)c(-c3cccs3)[nH]2)c1,7.94µM,–,·,–,–
CCCCCCCCCCn1c2c(c(=N)c3c1CCC3)CCC2,1µM,–,·,–,–
Cc1cccc(NC(=O)c2ccc(NC(C)c3ccccc3)c([N+](=O)[O-])c2)n1 (centres undefined),–,–,14µM,–,–[10 µM]
CCC(=O)NC1CCc2cccc(OC)c2C1 (centres undefined),·,–,·,·,–
COc1ccc(N2CCN(CC(O)c3c[nH]c4ccc(OC)cc34)CC2C)cc1 (centres undefined),13µM,?,·,–,–
c1ccc(-c2ccc(OCCN3CCCC3)cc2)cc1,·,–,·,·,·
CN1/C(=C/C=N/n2cnnc2)C(C)(C)c2ccccc21,–,–,·,–,–[10 µM]
COc1ccc(/C=N/Nc2cc(C)nc(-n3nc(C)cc3C)n2)cc1,14.1µM,–,?,?,–[10 µM]
CC(C)(Oc1ccc([C@@H]2CC2(Cl)Cl)cc1)C(=O)O,·,–,–,–,–
CN1CCN(c2ncnc3ccc(-c4cccc(C#N)c4)cc23)CC1,·,–,·,·,–
Cc1ccc(NC(=O)Cc2nnc(SCC(=O)Nc3ccccc3)n2C)cc1,0.18µM,–,–,–,·
COc1ccc(N/C=C2/CCCCC2=O)cc1,–,–,·,–,20µM
CC(C)Cn1c(SCC(=O)N2CCc3ccccc3C2)nc2cc(Cl)ccc2c1=O,10µM,–,–,–,–[10 µM]
Cc1ccc(SCC(c2ccccc2)N2CCN(CC(C)C)CCC2=O)cc1 (centres undefined),·,–,·,·,·
CCOc1ccc(-n2c(-c3ccc(OC)cc3)c[n+]3c2CCCCC3)cc1,7.94µM,–,–,–,–[1.9 µM]
COc1ccc(C(C#N)C2(C)OCCO2)cc1OC (centres undefined),2.51µM,–,·,–,–
CCc1ccc(S(=O)(=O)/N=C2/C=C(Sc3ncn[nH]3)C(=O)c3ccccc32)cc1,3.5µM,–,?,–,–[10 µM]
CN1C(=O)c2cccc(N(C)C)c2C1=O,–,–,·,–,–[10 µM]
CC1=C(Cl)C2=NS(=O)(=O)CCN2C=C1Cl,0.112µM,–,–,–,·
Cn1cc(C(=O)c2ccc(Cl)cc2Cl)cc1C(=O)N/N=C(\N)COc1ccc(Cl)cc1,–[9.22 µM],–,?,–,–[10 µM]
COc1ccc(Oc2ccc(N/C=C3/CCCC3=O)cc2)cc1,–,–,–,–,–[10 µM]
CO[C@@H]1[C@@H](OC2OC(C)C(OC3CC(C)(O)C(OC(=O)CC(C)C)C(C)O3)C(N(C)C)C2O)[C@@H](CC=O)C[C@@H](C)C(=O)/C=C\C2O[C@H]2C[C@@H](C)OC(=O)C[C@H]1OC(C)=O (some centres undefined),–,·,·,·,?
c1ccc(CCNc2ncnc3nc[nH]c23)cc1,11.2µM,–,·,–,–[0.074 µM]
SMILES,HTT aggregate,GLA spleen mod,ERK EGF block,GLA inh pH 4.5,HTT ATP protect
O=C(Nc1ccc(F)cc1F)Nc1ccc(F)cc1F,–[9.22 µM],–,–,–,–[10 µM]
CC(=O)c1ccccc1OCCn1nnc(-c2ccc(C)cc2)n1,20µM,–,–,–,–[10 µM]
CCCCS(=O)(=O)N1C2=NC(C(=O)OC)=C(C(=O)OC)[C@@H]3N(C)c4ccccc4[C@]23C[C@H]1C(=O)OC,·,–[17.5 µM],·,–,–[10 µM]
CCCCCCCCCCCCCCCCCC(=O)OCC(O)CO (centres undefined),–,·,·,·,–
O=C1C(Cl)=C(NCCN2CCCCC2)C(=O)c2ccccc21,?,–,–,–,–
COc1ccc(S(=O)(=O)Nc2cccc(SC)c2)cc1OC,0.708µM,–,–,–,–[10 µM]
